Inhibition data for 27 molecules are collected here from ChEMBL document CHEMBL4513141, “CO-ADD screening of NIH (USA) - Clinical Collection” (2021).

Entries with a potency or affinity are not part of this list.

One test deals with Klebsiella pneumoniae. To be noted: Concentration 20 uM; ASSAY_TEST Inhibition of Bacterial Growth; detection method Absorption (OD600); MEDIA CAMHB; plate type 384well; NBS; CORNING #3640; time 18 hr.
For another test, the system named is Candida albicans. Particulars: 20 µM.
A further test concerns Cryptococcus neoformans. Particulars: Concentration 20 uM; ASSAY_TEST Inhibition of Fungal Growth; detection method Resazurin; Absorption (OD600-OD570); plate type 384well; NBS; CORNING #3640.

In the case of `CCC(CO)NCCNC(CC)CO` (stereo unspecified), the Inhibition – broadly, the change of the read-out against control, counted positive when it falls – with Klebsiella pneumoniae was 10.98%; with Candida albicans, 2.36%; with Cryptococcus neoformans, -1.69%.
Consider `C[C@]12CC[C@@H]3c4ccc(O)cc4CC[C@H]3[C@@H]1CC[C@@H]2O` [ESTRADIOL], for which the Inhibition in the test with Klebsiella pneumoniae is 5.27%; with Candida albicans, 5.91%; in the test on Cryptococcus neoformans, -4.05%.
For `CC12CC3CC(C)(C1)CC(N)(C3)C2.Cl` [MEMANTINE HYDROCHLORIDE] the same measures were 12.73%, 4.09% and -0.08%.
In the case of `Cc1c(C(=O)NN2CCCCC2)nn(-c2ccc(Cl)cc2Cl)c1-c1ccc(I)cc1`, the Inhibition in the test with Klebsiella pneumoniae was -0.74%; in the test on Candida albicans it was 7.4%; in the test on Cryptococcus neoformans, -5.99%.
For `CCCCC[C@H](O)/C=C/[C@H]1[C@H](O)CC(=O)[C@@H]1CCCCCCC(=O)O` [ALPROSTADIL], the Inhibition came out at 7.2% in the test with Klebsiella pneumoniae, 3.09% in the test with Candida albicans and 2.52% in the test with Cryptococcus neoformans.
For `O=c1cnn([C@@H]2O[C@H](CO)[C@@H](O)[C@H]2O)c(=O)[nH]1` [6-AZAURIDINE], the figures for the Inhibition in the test with Klebsiella pneumoniae, in the test with Candida albicans and in the test on Cryptococcus neoformans were 4.69%, 7.12% and 7.24%, respectively.
For `C[C@@H]1CN(CCCn2c3ccccc3c3ccccc32)C[C@H](C)N1.Cl.O`, the Inhibition was -0.67% in the test with Klebsiella pneumoniae, 0.45% in the test with Candida albicans and 2.04% with Cryptococcus neoformans.
In the case of `Nc1nc(N)c2nc(-c3ccccc3)c(N)nc2n1`, the Inhibition in the test with Klebsiella pneumoniae is -1.05%; in the test with Candida albicans, 4.35%; in the test with Cryptococcus neoformans it was 1.8%.
Regarding `CCCNC(C)C(=O)Nc1ccccc1C.Cl` (stereo unspecified) [PRILOCAINE HYDROCHLORIDE], the results for the Inhibition in the test with Klebsiella pneumoniae, with Candida albicans and in the test on Cryptococcus neoformans were 10.6%, 2.91% and -8.37%, respectively.
For `NC(Cc1cc(I)c(Oc2ccc(O)c(I)c2)c(I)c1)C(=O)O` (stereo unspecified) [RATHYRONINE] the same measures were 9.96%, 2.19% and -1.85%.
For `CC(C)(C)NCC(O)c1ccc(O)c(CO)c1.CC(C)(C)NCC(O)c1ccc(O)c(CO)c1.O=S(=O)(O)O` (stereo unspecified) [ALBUTEROL SULFATE] the same measures were 17.78%, 3.1% and -3.67%.
Turning to `CNNCc1ccc(C(=O)NC(C)C)cc1.Cl` [PROCARBAZINE HYDROCHLORIDE], the Inhibition was 8% in the test with Klebsiella pneumoniae, 2.55% in the test on Candida albicans and -6.46% in the test on Cryptococcus neoformans.
On the same counts, the results for `O=C([O-])c1cc(=O)c2c(OCC(O)COc3cccc4oc(C(=O)[O-])cc(=O)c34)cccc2o1.[Na+].[Na+]` [CROMOLYN SODIUM] are 6.64%, 2.62% and 0.69%.
Turning to `Cc1nc2ccccn2c(=O)c1CCN1CCC(C(=O)c2ccc(F)cc2)CC1` [PIRENPERONE], the Inhibition was 8.87% with Klebsiella pneumoniae, 3.8% in the test on Candida albicans and -7.79% in the test with Cryptococcus neoformans.
In the case of `CC[C@H](C)C(=O)O[C@H]1CCC=C2C=C[C@H](C)[C@H](CC[C@@H]3C[C@@H](O)CC(=O)O3)[C@H]21` [MEVASTATIN], the Inhibition with Klebsiella pneumoniae is 5.3%; in the test on Candida albicans, 24.7%; in the test on Cryptococcus neoformans it was -2.39%.
With `CCCC1O[C@@H]2C[C@H]3[C@@H]4CCC5=CC(=O)C=C[C@]5(C)[C@H]4[C@@H](O)C[C@]3(C)[C@]2(C(=O)CO)O1` (stereo partly specified) [BUDESONIDE], the Inhibition with Klebsiella pneumoniae is 10.57%; in the test with Candida albicans it was 2.59%; in the test with Cryptococcus neoformans, -1.35%.
Take `O=C(NCCO[N+](=O)[O-])c1cccnc1` [NICORANDIL]: the figures for the Inhibition in the test on Klebsiella pneumoniae, in the test on Candida albicans and in the test with Cryptococcus neoformans were 15.28%, 1.66% and -0.1%, respectively.
As to `Nc1nc(Cl)nc2c1ncn2[C@H]1C[C@H](O)[C@@H](CO)O1` [CLADRIBINE], the Inhibition in the test with Klebsiella pneumoniae is 16.3%; in the test with Candida albicans, 1.93%; in the test with Cryptococcus neoformans it was -8.92%.
Take `COCC1=C(C(=O)OC(C)OC(=O)OC(C)C)N2C(=O)[C@@H](NC(=O)/C(=N\OC)c3csc(N)n3)[C@H]2SC1` (stereo partly specified) [CEFPODOXIME PROXETIL]: the Inhibition with Klebsiella pneumoniae is 5.41%; in the test on Candida albicans, 4.56%; in the test with Cryptococcus neoformans, 0.11%.
Consider `Cc1ccc(-c2cc(C(F)(F)F)nn2-c2ccc(S(N)(=O)=O)cc2)cc1` [CELECOXIB], for which the Inhibition amounted to 10.55% with Klebsiella pneumoniae, 2.46% in the test with Candida albicans and 0.77% with Cryptococcus neoformans.
`CN1CCN(CC/C=C2/c3ccccc3Sc3ccc(S(=O)(=O)N(C)C)cc32)CC1` [THIOTHIXENE]: the Inhibition in the test with Klebsiella pneumoniae was 0.07%; with Candida albicans, 2.99%; with Cryptococcus neoformans it was -5.03%.
For the molecule `N=c1cc(N2CCCCC2)nc(N)n1O`, the values for the Inhibition with Klebsiella pneumoniae, in the test on Candida albicans and in the test with Cryptococcus neoformans were 8.77%, 2.93% and -7.74%, respectively.
`NC(CO)(CO)CO.O=C(c1ccccc1)c1ccc2n1CCC2C(=O)O` (stereo unspecified) [KETOROLAC TROMETHAMINE]: the values for the Inhibition in the test on Klebsiella pneumoniae, in the test with Candida albicans and in the test on Cryptococcus neoformans were 3.11%, -0.08% and -4.39%, respectively.
As for `CCN(Cc1ccncc1)C(=O)C(CO)c1ccccc1` (stereo unspecified) [TROPICAMIDE], the Inhibition in the test on Klebsiella pneumoniae was 7.31%; in the test on Candida albicans it was 0.91%; in the test with Cryptococcus neoformans it was -7.15%.
For `COc1ccc(C(=O)NCc2ccc(OCCN(C)C)cc2)cc1OC.Cl`, the values for the Inhibition in the test with Klebsiella pneumoniae, in the test with Candida albicans and with Cryptococcus neoformans were 9.02%, 4.71% and -2.57%, respectively.
With `O=C(O)COCCN1CCN(C(c2ccccc2)c2ccc(Cl)cc2)CC1` (stereo unspecified) [CETIRIZINE], the Inhibition with Klebsiella pneumoniae is -1.38%; with Candida albicans, 3.71%; in the test on Cryptococcus neoformans, -6.19%.
`Cl.O=C1[C@H]2CCCC[C@H]2C(=O)N1CCCCN1CCN(c2nsc3ccccc23)CC1`: the Inhibition in the test on Klebsiella pneumoniae is 9.66%; in the test with Candida albicans it was 2.33%; in the test with Cryptococcus neoformans, -7.18%.
